Measured values taken from PubChem BioAssay.
Calls of active or inactive are those of the source.

Columns and labels:
[1] = system: Human papillomavirus type 1a protein E7 (residues 44-93); experiment: HPV1a E7 fragment binders on microarrays, primary screen, biochemical, small-molecule microarray, residues 44-93, 635 nm fluorescence (AID 1108); settings: small-molecule microarray binding, fluorescence 635 nm; higher = more signal;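 note: E7 fragment applied at 1 µg/mL in TBST for 1 h at 4 C; score combines spot fluorescence with its signal to noise ratio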
[2] = modulators of HCV replicon luciferase signal, primary screen, HCV replication inhibitor project, Huh7 cells, luciferase reporter (AID 1109); settings: 48 h, higher = more signal;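 note: huh7 hepatoma cells harbouring a luciferase neomycin HCV replicon reporter; luciferase luminescence as measure of HCV replicon replication; test concentration not given here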
[3] = biological target: Left-right determination factor 2 (Homo sapiens) (UniProt O00292); experiment: LEFTY2 binders on small-molecule microarrays, primary screen, biochemical, small-molecule microarray, 635 nm fluorescence scan (AID 1110); settings: LEFTY2 binding, higher = more signal
Left-right determination factor 2 (Homo sapiens), sequence (O00292 whole entry, looked up): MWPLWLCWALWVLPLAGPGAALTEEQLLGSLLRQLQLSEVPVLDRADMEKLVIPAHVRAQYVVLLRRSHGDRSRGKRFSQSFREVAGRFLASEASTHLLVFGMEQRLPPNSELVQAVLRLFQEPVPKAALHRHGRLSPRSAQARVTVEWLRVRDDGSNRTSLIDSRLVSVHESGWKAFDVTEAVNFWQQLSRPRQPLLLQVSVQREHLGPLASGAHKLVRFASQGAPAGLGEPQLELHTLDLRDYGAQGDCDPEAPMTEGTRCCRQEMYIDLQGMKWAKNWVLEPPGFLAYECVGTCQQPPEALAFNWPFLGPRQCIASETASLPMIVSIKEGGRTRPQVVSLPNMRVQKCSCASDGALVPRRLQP

[4] = biological target: Calmodulin-1 (Homo sapiens) (UniProt P0DP23); experiment: CALM1 binders on microarrays, EGTA buffer, profiling panel, biochemical, small-molecule microarray, Cy5-labelled CALM1 (AID 1111); settings: Cy5-CALM1 binding fluorescence, higher = more signal;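 note: labelled calmodulin applied in Tris saline Tween buffer holding calcium plus EGTA and DTT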
[5] = biological target: Calmodulin-1 (Homo sapiens) (UniProt P0DP23); experiment: calcium-bound CALM1 binders on microarrays, profiling panel, artefact control for SMM control-protein annotation, biochemical, small-molecule microarray, Cy5-labelled CALM1, plus calcium (AID 1112); settings: Cy5-CALM1 binding fluorescence, higher = more signal;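 note: score merges spot fluorescence with signal to noise from triplicate slides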
[6] = small-molecule microarray binders of probe aWnt5a, primary screen, biochemical, biotinylated probe, 635/667 nm fluorescence (AID 1113); settings: higher = more signal;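 note: score merges 667 nm fluorescence intensity with signal-to-noise per printed feature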
[7] = small-molecule microarray binders of probe aShh, primary screen, biochemical, biotinylated probe, 635/667 nm fluorescence (AID 1114); settings: higher = more signal;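 note: probe is biotin-labelled aShh protein from a stem cell growth factor screen; measures binding of labelled protein to compounds printed on the slide; score merges feature fluorescence at 667 nm with signal-to-noise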
[8] = small-molecule microarray binders of probe aNog, primary screen, biochemical, biotinylated probe, 635/667 nm fluorescence (AID 1115); settings: higher = more signal;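 note: probe is biotinylated aNog protein used at 0.15 µg/mL for 1 h at 4 C; z-score combines 667 nm fluorescence of each spot with its signal to noise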
[9] = biological target: Torsin-1A-interacting protein 1 (Homo sapiens) (UniProt Q5JTV8); experiment: LAP1 binders from COS7 cell lysate, primary screen, small-molecule microarray, 635/667 nm fluorescence (AID 1116); settings: COS7-hLAP1 lysate binding, 635 nm fluorescence, higher = more signal
Torsin-1A-interacting protein 1 (Homo sapiens), sequence (Q5JTV8 whole entry, looked up): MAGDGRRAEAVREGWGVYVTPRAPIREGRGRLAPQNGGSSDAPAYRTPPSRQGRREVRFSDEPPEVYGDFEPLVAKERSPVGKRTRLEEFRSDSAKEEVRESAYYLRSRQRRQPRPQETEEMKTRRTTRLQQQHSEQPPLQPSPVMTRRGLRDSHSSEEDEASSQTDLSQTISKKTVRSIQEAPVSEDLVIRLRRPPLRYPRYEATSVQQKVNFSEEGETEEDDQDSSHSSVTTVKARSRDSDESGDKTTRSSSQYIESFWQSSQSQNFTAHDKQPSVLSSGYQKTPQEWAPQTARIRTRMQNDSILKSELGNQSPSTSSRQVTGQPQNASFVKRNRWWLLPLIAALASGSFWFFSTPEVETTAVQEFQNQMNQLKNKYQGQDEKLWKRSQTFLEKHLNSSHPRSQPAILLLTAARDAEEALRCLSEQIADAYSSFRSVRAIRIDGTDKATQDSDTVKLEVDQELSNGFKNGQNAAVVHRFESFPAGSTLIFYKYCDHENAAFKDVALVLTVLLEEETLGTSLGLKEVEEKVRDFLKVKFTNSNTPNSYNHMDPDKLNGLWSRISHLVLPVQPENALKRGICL

[10] = biological target: Alpha-bungarotoxin (Bungarus multicinctus) (UniProt P60615); experiment: alpha-bungarotoxin binders on microarray, profiling panel, artefact control for SMM control protein annotation, biochemical, small-molecule microarray, Alexa647 label, 635/667 nm fluorescence (AID 1117); settings: alpha-BTX-A647 binding fluorescence, higher = more signal
Alpha-bungarotoxin (Bungarus multicinctus), sequence (P60615 whole entry, looked up): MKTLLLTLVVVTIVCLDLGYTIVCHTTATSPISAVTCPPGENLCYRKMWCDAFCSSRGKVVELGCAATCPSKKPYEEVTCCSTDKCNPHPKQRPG

Albumin (Bos taurus) = Albumin (Bos taurus) (UniProt P02769); experiment: bovine serum albumin binders on microarray, profiling panel, artefact control for SMM control protein annotation, biochemical, small-molecule microarray, Alexa647 label, 635/667 nm fluorescence (AID 1118); settings: BSA-A647 binding, fluorescence 635 nm, higher = more signal;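 note: score merges 667 nm emission intensity and signal-to-noise per printed compound spot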
Albumin (Bos taurus), sequence (P02769 whole entry, looked up): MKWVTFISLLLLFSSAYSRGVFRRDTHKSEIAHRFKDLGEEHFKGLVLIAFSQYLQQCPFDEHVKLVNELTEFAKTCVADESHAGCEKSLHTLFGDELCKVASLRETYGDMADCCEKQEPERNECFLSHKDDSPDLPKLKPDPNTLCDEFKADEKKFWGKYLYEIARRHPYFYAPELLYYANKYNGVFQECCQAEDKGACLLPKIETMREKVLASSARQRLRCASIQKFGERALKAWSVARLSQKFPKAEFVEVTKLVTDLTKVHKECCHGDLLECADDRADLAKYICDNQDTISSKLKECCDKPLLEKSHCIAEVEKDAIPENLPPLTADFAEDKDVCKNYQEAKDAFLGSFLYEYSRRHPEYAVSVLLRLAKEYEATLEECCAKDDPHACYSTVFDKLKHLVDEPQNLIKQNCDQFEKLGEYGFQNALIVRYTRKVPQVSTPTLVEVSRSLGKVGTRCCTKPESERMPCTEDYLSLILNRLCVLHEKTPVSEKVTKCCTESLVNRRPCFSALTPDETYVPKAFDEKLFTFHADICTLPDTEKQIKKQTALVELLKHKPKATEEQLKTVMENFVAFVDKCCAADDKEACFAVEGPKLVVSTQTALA

[11] = small-molecule microarray binders of probe aXIP, primary screen, biochemical, NeuroSMM set, 635/667 nm fluorescence (AID 1119); settings: higher = more signal, called active from +8 up or from −8 down;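 note: probe is the protein aXip251-270 applied at 1 µg/mL to compound-printed slides; binding of probe to printed compounds measured as 667 nm fluorescence plus signal to noise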
[12] = small-molecule binders of probe aNOTCH3, primary screen, biochemical, small-molecule microarray, 635/667 nm fluorescence (AID 1120); settings: higher = more signal;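 note: probe is a biotin-tagged antibody raised against NOTCH3 rather than NOTCH3 protein; score merges spot fluorescence near 667 nm with spot signal to noise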
[13] = small-molecule binders of probe aNOTCH2, primary screen, biochemical, small-molecule microarray, 635/667 nm fluorescence (AID 1121); settings: higher = more signal;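 note: score merges feature fluorescence read at 667 nm with its signal to noise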
[14] = biological target: Carbonic anhydrase 2 (Homo sapiens) (UniProt P00918); experiment: CAII small-molecule binders, profiling panel, biochemical, small-molecule microarray, Alexa647-labelled CAII (AID 1122); settings: CAII-A647 binding fluorescence, higher = more signal
[15] = COS7 lysate on small-molecule microarray, probe aHis, 635 nm (AID 1123); settings: COS7 cell lysate, fluorescence, higher = more signal;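 note: z-score combines 667nm fluorescence intensity with signal-to-noise per printed compound spot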
[16] = compound binding in COS7 lysate, probe aLAP1, primary screen, cell lysate, small-molecule microarray (AID 1124); settings: probe aLAP1, fluorescence, higher = more signal;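 note: lysate comes from COS7 cells expressing LAP1 and is applied at 0.3 µg/mL; score merges spot fluorescence near 667 nm with signal-to-noise over triplicate slides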
Sam68 (KHDRBS1) = experiment: Sam68 small-molecule binders, primary screen, biochemical, small-molecule microarray, 635 nm fluorescence (AID 1125); settings: small-molecule microarray binding, higher = more signal;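 note: score merges 667 nm channel intensity with signal to noise over triplicate slides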
[17] = system: Chordin-like protein 2 (CHRDL2); experiment: CHRDL2 small-molecule binders, primary screen, biochemical, small-molecule microarray, 635 nm fluorescence (AID 1126); settings: small-molecule microarray binding, fluorescence 635 nm; higher = more signal;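 note: printed compound slides probed with Chrdl2 protein at 4 µg/mL for 1 h at 4 C; score merges 667 nm emission intensity with signal to noise over three replicate slides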
[18] = biological target: Concanavalin-A (Canavalia ensiformis) (UniProt P02866); experiment: ConA small-molecule binders, primary screen, artefact control for SMM control protein annotation, biochemical, small-molecule microarray, Alexa647 label, 635 nm (AID 1127); settings: ConA-A647 binding fluorescence, higher = more signal;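 note: z combines 667 nm emission intensity with signal-to-noise across three replicate slides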
Concanavalin-A (Canavalia ensiformis), sequence (P02866 whole entry, looked up): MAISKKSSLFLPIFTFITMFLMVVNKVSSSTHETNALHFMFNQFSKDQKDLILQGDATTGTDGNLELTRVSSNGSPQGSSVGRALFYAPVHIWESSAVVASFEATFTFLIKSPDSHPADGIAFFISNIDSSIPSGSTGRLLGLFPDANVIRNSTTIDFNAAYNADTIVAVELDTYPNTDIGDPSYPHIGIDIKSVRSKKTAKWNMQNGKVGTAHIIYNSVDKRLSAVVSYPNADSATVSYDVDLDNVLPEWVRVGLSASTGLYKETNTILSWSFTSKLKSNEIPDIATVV

| Structure (SMILES) | composite z-score [1] | z-score [2] | composite z-score [3] | composite z-score [4] | composite z-score [5] | composite z-score [6] | composite z-score [7] | composite z-score [8] | composite z-score [9] | composite z-score [10] | composite z-score (Albumin (Bos taurus)) | composite Z-score [11] | composite z-score [12] | composite z-score [13] | composite z-score [14] | composite z-score [15] | composite z-score [16] | composite z-score (Sam68 (KHDRBS1)) | composite z-score [17] | composite z-score [18] |
| --- | --- | --- | --- | --- | --- | --- | --- | --- | --- | --- | --- | --- | --- | --- | --- | --- | --- | --- | --- | --- |
| COC(=O)[C@]1(CO)N=C(c2ccc(OCCCO)cc2)O[C@@H]1c1ccccc1N=[N+]=[N-] | 0.812 | 0.411 | 0.274 | -0.323 | -0.629 | 0.0189 | -0.226 | -0.215 | 1.6 | -0.0978 | -1.02 | 1.73 (inactive) | -0.112 | -0.0629 | 0.771 | 4.01 | 0.758 | 1.29 | 0.94 | 0.545 |
| C[C@H]1Cc2c(-c3ccccc3)nc3c(c2CO1)CN(CCOc1ccccc1)CC3 | 1.33 | -0.56 | 0.945 | 0.491 | -0.416 | -0.0203 | 0.147 | -0.0172 | 0.0704 | 0.269 | 0.68 | -0.2 (inactive) | 0.0667 | -0.112 | 0.352 | 0.71 | 0.292 | 1.3 | 0.521 | 0.993 |
| CCOC(=O)[C@H](Cc1ccccc1)NC(=O)CCC1CC(OC(=O)NCc2ccc3c(c2)OCO3)CC2(CCCC(COC(=O)NCc3ccccc3)O2)O1 (stereo not given in full) | 1.33 | -1.08 | 0.619 | 0.351 | -0.298 | -0.128 | -0.0793 | 0.041 | 0.183 | 0.463 | 0.3 | 0.255 (inactive) | 0.0437 | -0.0728 | 0.373 | 0.248 | 0.0766 | 1.06 | 0.261 | 0.915 |
| CO[C@H]1COC(=O)[C@@H]2CCCN2C(=O)CC=C[C@@H](C)[C@H](OC)COC(=O)CC=C[C@@H]1C | 0.589 | 1.34 | 1.47 | -2.29 | -2.06 | -0.117 | -0.0904 | -0.156 | -0.298 | -0.394 | -0.806 | 1.31 (inactive) | 0.0753 | -0.0931 | -0.235 | -0.0693 | 0.0482 | 1.28 | 1.38 | -1.28 |
| O=C1[C@H]2[C@H]3[C@H](O)[C@H](O)CC(=NO[C@@H]4O[C@H](CO)[C@@H](O)[C@H](O)[C@H]4O)[C@@H]3CC[C@H]2C(=O)N1c1ccc(F)cc1F | 0.343 | 0.434 | 0.428 | -0.364 | -0.561 | -0.12 | 0.284 | -0.349 | 0.467 | 0.161 | 0.241 | -0.836 (inactive) | -0.0612 | -0.104 | -0.0947 | -0.0596 | 0 | 0.465 | 0.426 | 0.262 |
| COC(=O)CC=C[C@H](C)[C@H](CO)NS(=O)(=O)c1ccc(C)cc1 | 0.144 | -0.763 | 0.703 | -0.756 | -0.624 | -0.124 | -0.117 | -0.0094 | 0.729 | 0.219 | -0.333 | 0.755 (inactive) | 0.0522 | -0.13 | 0.131 | -0.0961 | 0.121 | 0.217 | 0.91 | 0.579 |
| CC(C)(C)OC(=O)CC[C@]1(C(N)=O)COC(c2ccc(OCCCO)cc2)=N1 | 0.0119 | -0.518 | -0.471 | 2.68 | 1.42 | 0.131 | 0.591 | 1.7 | 2.08 | 1.64 | 0.617 | 1.43 (inactive) | 0.324 | 0.357 | 0.983 | 2.97 | 1.44 | 1.21 | 0.0555 | -0.207 |
| CC(=O)OC[C@H]1O[C@@H](ON=C[C@@H](C)[C@H](OCc2ccccc2)C(C)C)[C@H](OC(C)=O)[C@@H](OC(C)=O)[C@@H]1OC(C)=O | 0.162 | -0.518 | 0.619 | 0.336 | -0.815 | -0.0754 | -0.19 | -0.144 | -0.563 | 0.226 | -0.25 | 0.0474 (inactive) | -0.0672 | -0.159 | -0.934 | -0.0857 | -0.246 | 0.96 | -0.838 | 0.468 |
| CC(CCN1CCCCc2nc(C)c(C)cc21)=NOC(C)CN1CCCc2nc(C)c(C)cc21 (stereo not given) | 1.2 | -0.974 | 1.12 | 1.09 | -0.573 | 0.298 | 1.25 | 0.578 | 1.13 | 2.07 | 0.493 | 1.69 (inactive) | 0.721 | 0.153 | 0.533 | 1.79 | 0.257 | 1.29 | 1.2 | 1.14 |
| CC(C)C[C@@H]1NC(=O)[C@H]2C[C@@H](C(=O)O)[C@@H](c3ccc(O)cc3)N2C1=O | 0.635 | 3.51 | 0.0945 | -0.187 | 0.131 | -0.0704 | 0.0611 | -0.144 | 0.588 | 2.19 | 0.111 | -0.2 (inactive) | -0.0311 | -0.0586 | 0.419 | 0.666 | -0.79 | 0.62 | 0.51 | 0.684 |
| COCCCNC(=O)[C@]1(Cc2ccccc2)N=C(c2ccc(OCCCO)cc2)O[C@@H]1c1ccccc1 | 1.09 | -1.05 | -0.248 | 1.81 | 0.213 | 0.201 | 0.299 | 1.89 | 1.84 | 1.32 | 0.998 | 0.12 (inactive) | 0.108 | 0.0745 | 0.726 | 3.09 | 0.401 | 1.31 | -0.547 | 1.02 |
